Source: PubChem BioAssay (EPA / NIEHS)
Inconclusive results are not listed. Some structures have more than one record in an assay (separate samples or runs), and their calls can disagree. Calls of active or inactive are those of the source. Rule for the calls, unless noted: active = hit-call score of the fitted dose curve at least 0.9, where 1 is the maximum; inconclusive = response in the unintended direction; inactive = score below 0.9.

Assays:
[1] = target: human Peroxisome Proliferator-activated Receptor alpha (PPARa), PPARA (gene 5465) (UniProt Q07869); test: ATG_PPARa_TRANS: Attagene TRANS-FACTORIAL HepG2 Assay for human Peroxisome Proliferator-activated Receptor alpha (PPARa) (AID 2283001)
Procedure, shortened: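 Gain-of-signal endpoint: reporter mRNA induction relative to DMSO, detected by fluorescent RT-PCR and capillary electrophoresis. HepG2 cells transiently carried GAL4-UAS-driven reporter units plus NR-Gal4 fusion; exposure lasted 24 h.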

[2] = read-out: Intercellular Adhesion Molecule 1 (ICAM1), ICAM1 (gene 3383); test: BSK_3C_ICAM1: BioMAP Diversity Plus: 3C Assay for Intercellular Adhesion Molecule 1 (ICAM1) Biomarker Activity (AID 2283003; active = hit-call score of the fitted dose curve at least 0.9, where 1 is the maximum; inactive = score below 0.9); details: primary human endothelial cells (HUVEC); actives raise or lower the signal
Procedure, shortened: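 ICAM-1 levels measured by ELISA after HUVEC cultures in the 3C system had been dosed for 24 h. Gain or loss of signal relative to DMSO was fitted in both directions.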

[3] = BSK_3C_Proliferation: Cell Proliferation Assessment in the BioMAP Diversity Plus: 3C Assay (AID 2283006; active = hit-call score of the fitted dose curve at least 0.9, where 1 is the maximum; inactive = score below 0.9); details: primary human endothelial cells (HUVEC)
Procedure, shortened: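 Read-out is total protein by SRB absorbance at 560 nm, taken as a proxy for relative cell number. Primary human umbilical vein endothelium cultured below confluence was dosed for 48 h, TCA-fixed and SRB-stained; curves were fitted bidirectionally versus DMSO.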

[4] = target: Peroxisome proliferator-activated receptor gamma (Homo sapiens) (UniProt P37231); test: ATG_PPARg_TRANS: Attagene TRANS-FACTORIAL HepG2 Assay for human Peroxisome Proliferator-activated Receptor-gamma (PPARg) (AID 2283007)
Procedure, shortened: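 A TRANS-format multiplexed reporter assay measures activity of an exogenous chimeric NR-Gal4 protein in HepG2 cells. After 24 h of chemical exposure, reporter transcripts are amplified, fluorescently labelled and sized by capillary electrophoresis, with gain of signal scored against DMSO.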

[5] = target: Nuclear receptor subfamily 1 group I member 2 (Homo sapiens) (UniProt O75469); test: ATG_PXR_TRANS: Attagene TRANS-FACTORIAL HepG2 Assay for human Pregnane X Receptor (PXR) (AID 2283008)
Procedure, shortened: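 Read-out is fluorescence of labelled reporter cDNA fragments separated by capillary electrophoresis after RT-PCR and HpaI digestion. Source: HepG2 cells carrying PXR-GAL4/UAS reporter constructs, treated 24 h; activity fitted upward relative to DMSO.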

[6] = read-out: E-selectin (Homo sapiens) (UniProt P16581); test: BSK_3C_Eselectin: BioMAP Diversity Plus: 3C Assay for Eselectin Biomarker Activity (AID 2283015; active = hit-call score of the fitted dose curve at least 0.9, where 1 is the maximum; inactive = score below 0.9;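 note: cell surface E-selectin protein quantified by ELISA 24 h after dosing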); details: primary human endothelial cells (HUVEC); actives raise or lower the signal
Procedure, shortened: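 Primary human umbilical vein endothelial cells (3C system) were dosed with chemical and cell-surface E-selectin measured by ELISA 24 h later. Bidirectional curve fitting used DMSO as negative control and baseline.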

[7] = read-out: Interleukin-1 alpha (IL1a), IL1A (gene 3552); test: BSK_BE3C_IL1a: BioMAP Diversity Plus: BE3C Assay for Interleukin-1 alpha (IL1a) Biomarker Activity (AID 2283016; active = hit-call score of the fitted dose curve at least 0.9, where 1 is the maximum; inactive = score below 0.9); details: primary human bronchial epithelial cells; actives raise or lower the signal
Procedure, shortened: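 BE3C primary human bronchial epithelium; cpd 24 h; IL-1a by ELISA; bidirectional fit vs DMSO; parallel SRB (0.1% SRB, 10% TCA fix, 560 nm) for cytotoxicity.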

[8] = read-out: Monocyte Chemoattractant Protein-1 (MCP1), CCL2 (gene 6347); test: BSK_3C_MCP1: BioMAP Diversity Plus: 3C Assay for Monocyte Chemoattractant Protein-1 (MCP1) Biomarker Activity (AID 2283017; active = hit-call score of the fitted dose curve at least 0.9, where 1 is the maximum; inactive = score below 0.9); details: primary human endothelial cells (HUVEC); actives raise or lower the signal
Procedure, shortened: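 Primary human umbilical vein endothelial cells (3C system) were exposed to test chemical for 24 h, after which MCP-1 was quantified by ELISA. Activity was fitted bidirectionally against DMSO as negative control and baseline.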

[9] = read-out: Monocyte Chemoattractant Protein-1 (MCP1), CCL2 (gene 6347); test: BSK_4H_MCP1: BioMAP Diversity Plus: 4H Assay for Monocyte Chemoattractant Protein-1 (MCP1) Biomarker Activity (AID 2283018; active = hit-call score of the fitted dose curve at least 0.9, where 1 is the maximum; inactive = score below 0.9); details: primary human endothelial cells (HUVEC); actives raise or lower the signal
Procedure, shortened: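 ELISA read-out of MCP-1 from human vascular endothelial primary cells taken at 24 hours after compound exposure. Activity was fitted in both directions relative to DMSO, which served as negative control.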

[10] = read-out: Human Leukocyte Antigen - DR isotype (HLADR), HLA-DRA (gene 3122); test: BSK_3C_HLADR: BioMAP Diversity Plus: 3C Assay for Human Leukocyte Antigen - DR isotype (HLADR) Biomarker Activity (AID 2283019; active = hit-call score of the fitted dose curve at least 0.9, where 1 is the maximum; inactive = score below 0.9;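 note: ELISA of cell-surface HLA-DR on HUVEC 24 h after dosing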); details: primary human endothelial cells (HUVEC); actives raise or lower the signal
Procedure, shortened: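 Primary human umbilical vein endothelial cells (3C system) were dosed with compound and cell-surface HLA-DR was quantified by ELISA at 24 h. Activity was fitted bidirectionally against DMSO as negative control and baseline.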

[11] = read-out: Interleukin-8 (IL8), CXCL8 (gene 3576); test: BSK_3C_IL8: BioMAP Diversity Plus: 3C Assay for Interleukin-8 (IL8) Biomarker Activity (AID 2283020; active = hit-call score of the fitted dose curve at least 0.9, where 1 is the maximum; inactive = score below 0.9); details: primary human endothelial cells (HUVEC); actives raise or lower the signal
Procedure, shortened: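 ELISA read-out of IL-8 from human umbilical vein endothelium, measured 24 h after chemical dosing. Activity is expressed relative to DMSO negative control, with both increases and decreases fitted.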

[12] = read-out: Monokine induced gamma interferon (MIG), CXCL9 (gene 4283); test: BSK_3C_MIG: BioMAP Diversity Plus: 3C Assay for Monokine induced gamma interferon (MIG) Biomarker Activity (AID 2283021; active = hit-call score of the fitted dose curve at least 0.9, where 1 is the maximum; inactive = score below 0.9); details: primary human endothelial cells (HUVEC); actives raise or lower the signal
Procedure, shortened: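 Read-out is ELISA detection of MIG on human umbilical vein endothelial cells, taken 24 h after dosing. Gain or loss of signal was scored relative to DMSO controls using bidirectional curve fitting.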

[13] = target: human Vitamin D Receptor (VDR), VDR (gene 7421) (UniProt P11473); test: ATG_VDR_TRANS: Attagene TRANS-FACTORIAL HepG2 Assay for human Vitamin D Receptor (VDR) (AID 2283022)
Procedure, shortened: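 HepG2 cells were transiently transfected with multiple GAL4-UAS reporter units, so signal reflects exogenous chimeric receptor-Gal4 activity. After 24 h compound exposure, reporter mRNA was measured by RT-PCR, fluorescent labelling and capillary electrophoresis, fitted for gain of signal versus DMSO.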

[14] = target: human Retinoic Acid Receptor gamma (RARg), RARG (gene 5916) (UniProt P13631); test: ATG_RARg_TRANS: Attagene TRANS-FACTORIAL HepG2 Assay for human Retinoic Acid Receptor gamma (RARg) (AID 2283009)
Procedure, shortened: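 Transient transfection of HepG2 with multi-reporter constructs, then 24 h chemical treatment. Total RNA isolated, reverse-transcribed, PCR-amplified, fluorescently labelled and resolved by capillary electrophoresis; activity scored as mRNA induction versus DMSO.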

[15] = target: human RAR-related Orphan Receptor beta (RORb), RORB (gene 6096) (UniProt Q92753); test: ATG_RORb_TRANS: Attagene TRANS-FACTORIAL HepG2 Assay for human RAR-related Orphan Receptor beta (RORb) (AID 2283010)
Procedure, shortened: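 Readout is reporter-gene mRNA induction, detected as fluorescence after RT-PCR and capillary electrophoresis, fitted for gain of signal against DMSO controls. Transiently transfected HepG2 liver cells carrying GAL4-UAS reporter constructs were treated for 24 hours.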

[16] = target: human RAR-related Orphan Receptor gamma (RORg), RORC (gene 6097) (UniProt P51449); test: ATG_RORg_TRANS: Attagene TRANS-FACTORIAL HepG2 Assay for human RAR-related Orphan Receptor gamma (RORg) (AID 2283011)
Procedure, shortened: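 Readout: reporter transcript induction (RT-PCR, fluorescent primer extension, capillary electrophoresis) after 24 h compound exposure of transiently transfected HepG2 cells carrying a RORg-Gal4 chimera and GAL4-UAS reporters; DMSO served as baseline, with increasing signal fitted.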

[17] = target: Retinoic acid receptor RXR-alpha (Homo sapiens) (UniProt P19793); test: ATG_RXRa_TRANS: Attagene TRANS-FACTORIAL HepG2 Assay for human Retinoid X Receptor alpha (RXRa) (AID 2283012)
Procedure, shortened: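 Transient transfection of human HepG2 with multiple GAL4-UAS reporter constructs; 24 h compound exposure; total RNA isolated, reverse-transcribed, PCR-amplified, 6-FAM labelled, HpaI-cut, resolved by capillary electrophoresis. Positive-direction fit versus DMSO.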

[18] = target: human Retinoid X Receptor beta (RXRb), RXRB (gene 6257) (UniProt P28702); test: ATG_RXRb_TRANS: Attagene TRANS-FACTORIAL HepG2 Assay for human Retinoid X Receptor beta (RXRb) (AID 2283013)
Procedure, shortened: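 Transfect HepG2 with GAL4-UAS multi-reporter constructs (chimeric NR-Gal4, TRANS format); dose compound 24 h; isolate RNA, RT-PCR, FAM primer extension, HpaI digest; quantify by capillary electrophoresis; positive direction vs DMSO.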

[19] = target: human Thyroid Receptor alpha (THRa1), THRA (gene 7067) (UniProt P10827); test: ATG_THRa1_TRANS: Attagene TRANS-FACTORIAL HepG2 Assay for human Thyroid Receptor alpha (THRa1) (AID 2283014)
Procedure, shortened: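 HepG2 cells transiently transfected with multiplexed GAL4-UAS reporter units for exogenous chimeric THRa1-Gal4; reporter mRNA measured 24 h after dosing by RT-PCR, 6-FAM labelling, HpaI digestion and capillary electrophoresis. Gain-of-signal fitted versus DMSO baseline.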

[20] = target: human Peroxisome Proliferator-activated Receptor delta (PPARd), PPARD (gene 5467) (UniProt Q03181); test: ATG_PPARd_TRANS: Attagene TRANS-FACTORIAL HepG2 Assay for human Peroxisome Proliferator-activated Receptor delta (PPARd) (AID 2283002)
Procedure, shortened: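 Measured quantity: GAL4-UAS reporter transcript induction in HepG2 after 24 h chemical dosing, with NR-Gal4 chimeras supplied by transient transfection. Detection by RT-PCR and capillary electrophoresis; upward fit against DMSO.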

Chain of Nuclear receptor subfamily 1 group I member 2 (Homo sapiens) (O75469 whole entry, looked up, the tested form may be a part): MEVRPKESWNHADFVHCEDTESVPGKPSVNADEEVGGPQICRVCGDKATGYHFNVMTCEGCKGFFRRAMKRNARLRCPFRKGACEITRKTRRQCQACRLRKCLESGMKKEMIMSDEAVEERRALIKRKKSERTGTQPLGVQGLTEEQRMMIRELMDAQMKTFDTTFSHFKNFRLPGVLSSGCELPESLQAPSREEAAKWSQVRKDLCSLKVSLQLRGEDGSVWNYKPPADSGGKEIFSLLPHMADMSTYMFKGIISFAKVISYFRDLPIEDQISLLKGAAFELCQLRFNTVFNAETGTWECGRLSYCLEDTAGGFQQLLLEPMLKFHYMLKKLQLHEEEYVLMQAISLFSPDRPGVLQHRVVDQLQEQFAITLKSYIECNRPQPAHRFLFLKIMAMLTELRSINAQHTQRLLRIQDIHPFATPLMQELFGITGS
Chain of human Retinoid X Receptor beta (RXRb), RXRB (gene 6257) (P28702 whole entry, looked up, the tested form may be a part): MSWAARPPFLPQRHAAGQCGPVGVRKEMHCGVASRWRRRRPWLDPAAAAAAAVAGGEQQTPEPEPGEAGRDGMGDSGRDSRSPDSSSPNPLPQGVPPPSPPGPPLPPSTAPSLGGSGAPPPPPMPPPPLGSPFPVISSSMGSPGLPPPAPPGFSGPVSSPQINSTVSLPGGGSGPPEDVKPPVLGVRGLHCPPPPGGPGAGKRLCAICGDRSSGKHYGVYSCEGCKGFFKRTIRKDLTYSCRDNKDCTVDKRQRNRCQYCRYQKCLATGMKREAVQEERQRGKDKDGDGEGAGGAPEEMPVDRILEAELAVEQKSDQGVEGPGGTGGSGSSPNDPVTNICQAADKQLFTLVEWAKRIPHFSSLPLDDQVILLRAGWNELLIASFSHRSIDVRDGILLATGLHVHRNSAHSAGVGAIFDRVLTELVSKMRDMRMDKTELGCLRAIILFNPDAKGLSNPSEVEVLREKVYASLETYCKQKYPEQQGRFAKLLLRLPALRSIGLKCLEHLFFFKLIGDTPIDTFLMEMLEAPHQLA
Chain of Retinoic acid receptor RXR-alpha (Homo sapiens) (P19793 whole entry, looked up, the tested form may be a part): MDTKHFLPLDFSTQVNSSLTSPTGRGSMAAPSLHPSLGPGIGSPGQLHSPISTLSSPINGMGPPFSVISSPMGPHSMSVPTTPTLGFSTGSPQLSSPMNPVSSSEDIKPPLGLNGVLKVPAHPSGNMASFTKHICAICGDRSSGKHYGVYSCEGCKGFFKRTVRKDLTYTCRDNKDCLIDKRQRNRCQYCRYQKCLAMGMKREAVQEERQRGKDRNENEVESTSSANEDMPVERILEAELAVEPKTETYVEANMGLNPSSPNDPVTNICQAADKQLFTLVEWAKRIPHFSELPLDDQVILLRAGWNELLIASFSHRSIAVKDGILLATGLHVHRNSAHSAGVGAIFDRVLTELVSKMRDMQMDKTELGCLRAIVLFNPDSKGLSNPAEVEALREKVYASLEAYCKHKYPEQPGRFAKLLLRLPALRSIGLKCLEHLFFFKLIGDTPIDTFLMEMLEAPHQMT
Chain of human Thyroid Receptor alpha (THRa1), THRA (gene 7067) (P10827 whole entry, looked up, the tested form may be a part): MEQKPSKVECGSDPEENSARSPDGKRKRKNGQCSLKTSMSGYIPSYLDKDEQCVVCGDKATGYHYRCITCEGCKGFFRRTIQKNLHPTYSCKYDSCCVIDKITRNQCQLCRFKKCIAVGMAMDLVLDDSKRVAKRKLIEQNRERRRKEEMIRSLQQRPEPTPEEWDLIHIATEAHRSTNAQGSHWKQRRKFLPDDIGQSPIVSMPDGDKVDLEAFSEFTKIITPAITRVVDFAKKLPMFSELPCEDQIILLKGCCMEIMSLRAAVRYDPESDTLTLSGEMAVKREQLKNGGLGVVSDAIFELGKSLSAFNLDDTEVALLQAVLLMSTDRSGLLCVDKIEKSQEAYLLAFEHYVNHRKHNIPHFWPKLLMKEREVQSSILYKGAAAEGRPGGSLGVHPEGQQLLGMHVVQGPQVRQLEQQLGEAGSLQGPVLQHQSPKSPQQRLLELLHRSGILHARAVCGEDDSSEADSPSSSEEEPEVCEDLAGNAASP
Chain of human RAR-related Orphan Receptor beta (RORb), RORB (gene 6096) (Q92753 whole entry, looked up, the tested form may be a part): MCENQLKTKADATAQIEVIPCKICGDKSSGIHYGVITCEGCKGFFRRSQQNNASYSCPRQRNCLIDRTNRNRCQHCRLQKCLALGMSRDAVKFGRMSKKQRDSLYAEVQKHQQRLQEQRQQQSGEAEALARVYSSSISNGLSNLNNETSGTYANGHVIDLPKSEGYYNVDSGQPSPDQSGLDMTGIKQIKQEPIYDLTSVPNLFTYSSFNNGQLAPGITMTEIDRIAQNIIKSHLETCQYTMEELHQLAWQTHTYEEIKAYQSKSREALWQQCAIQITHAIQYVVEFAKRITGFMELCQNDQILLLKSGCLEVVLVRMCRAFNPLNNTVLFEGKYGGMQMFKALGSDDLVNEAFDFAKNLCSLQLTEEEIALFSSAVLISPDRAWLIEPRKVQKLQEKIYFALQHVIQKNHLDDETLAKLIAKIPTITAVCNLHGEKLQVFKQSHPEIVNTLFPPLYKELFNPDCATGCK
Chain of human Peroxisome Proliferator-activated Receptor alpha (PPARa), PPARA (gene 5465) (Q07869 whole entry, looked up, the tested form may be a part): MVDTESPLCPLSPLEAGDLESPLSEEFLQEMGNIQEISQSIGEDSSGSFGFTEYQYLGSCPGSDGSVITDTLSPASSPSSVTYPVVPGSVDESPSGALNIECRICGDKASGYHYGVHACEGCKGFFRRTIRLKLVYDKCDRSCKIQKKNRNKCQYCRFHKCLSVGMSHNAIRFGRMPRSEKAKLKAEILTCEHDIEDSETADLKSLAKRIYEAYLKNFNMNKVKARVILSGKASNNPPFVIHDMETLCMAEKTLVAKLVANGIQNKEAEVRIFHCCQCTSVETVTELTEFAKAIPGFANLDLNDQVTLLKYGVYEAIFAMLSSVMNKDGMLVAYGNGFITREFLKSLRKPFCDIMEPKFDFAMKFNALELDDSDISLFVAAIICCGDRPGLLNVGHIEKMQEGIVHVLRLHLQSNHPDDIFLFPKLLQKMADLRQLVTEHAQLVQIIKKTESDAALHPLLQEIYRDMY
Chain of human RAR-related Orphan Receptor gamma (RORg), RORC (gene 6097) (P51449 whole entry, looked up, the tested form may be a part): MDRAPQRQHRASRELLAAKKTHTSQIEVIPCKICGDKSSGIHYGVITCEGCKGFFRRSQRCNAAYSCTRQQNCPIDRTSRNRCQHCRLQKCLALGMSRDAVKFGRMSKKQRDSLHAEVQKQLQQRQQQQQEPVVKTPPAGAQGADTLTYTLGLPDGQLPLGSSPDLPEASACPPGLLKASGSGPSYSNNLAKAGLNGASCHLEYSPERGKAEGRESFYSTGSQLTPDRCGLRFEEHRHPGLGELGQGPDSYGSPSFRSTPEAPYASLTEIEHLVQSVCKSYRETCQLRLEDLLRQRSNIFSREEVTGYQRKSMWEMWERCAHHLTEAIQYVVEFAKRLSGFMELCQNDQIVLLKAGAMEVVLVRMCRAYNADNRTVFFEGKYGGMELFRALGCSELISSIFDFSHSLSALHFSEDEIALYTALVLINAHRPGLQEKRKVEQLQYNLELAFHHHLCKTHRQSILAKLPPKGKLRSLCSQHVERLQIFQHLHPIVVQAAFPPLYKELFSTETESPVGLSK
Chain of human Vitamin D Receptor (VDR), VDR (gene 7421) (P11473 whole entry, looked up, the tested form may be a part): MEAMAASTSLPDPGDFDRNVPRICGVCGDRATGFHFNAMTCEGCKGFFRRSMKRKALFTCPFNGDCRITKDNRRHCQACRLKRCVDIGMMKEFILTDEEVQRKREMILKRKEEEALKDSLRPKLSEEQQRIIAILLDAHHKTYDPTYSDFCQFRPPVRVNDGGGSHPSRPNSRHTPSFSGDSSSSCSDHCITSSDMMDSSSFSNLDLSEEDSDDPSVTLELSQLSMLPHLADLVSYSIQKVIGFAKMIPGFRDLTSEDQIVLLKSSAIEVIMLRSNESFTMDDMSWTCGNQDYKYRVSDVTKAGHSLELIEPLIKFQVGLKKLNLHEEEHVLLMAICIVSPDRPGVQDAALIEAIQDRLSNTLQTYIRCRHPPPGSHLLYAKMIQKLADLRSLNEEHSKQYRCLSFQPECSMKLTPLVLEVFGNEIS
Chain of Peroxisome proliferator-activated receptor gamma (Homo sapiens) (P37231 whole entry, looked up, the tested form may be a part): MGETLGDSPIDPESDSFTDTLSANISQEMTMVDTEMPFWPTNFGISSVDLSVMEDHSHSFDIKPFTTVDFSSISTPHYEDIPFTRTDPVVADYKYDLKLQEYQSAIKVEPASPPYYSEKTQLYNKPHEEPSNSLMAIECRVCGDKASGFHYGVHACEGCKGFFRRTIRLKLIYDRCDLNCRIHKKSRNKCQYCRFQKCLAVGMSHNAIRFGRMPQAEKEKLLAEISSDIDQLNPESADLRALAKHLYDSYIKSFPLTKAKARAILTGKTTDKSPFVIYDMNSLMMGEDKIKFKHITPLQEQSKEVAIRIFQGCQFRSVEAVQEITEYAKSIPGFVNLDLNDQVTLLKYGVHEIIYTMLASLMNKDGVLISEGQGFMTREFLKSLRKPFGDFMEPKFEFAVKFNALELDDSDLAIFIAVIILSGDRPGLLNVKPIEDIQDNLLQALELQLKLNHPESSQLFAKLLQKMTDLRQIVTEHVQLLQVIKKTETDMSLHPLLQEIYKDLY
Chain of E-selectin (Homo sapiens) (P16581 whole entry, looked up): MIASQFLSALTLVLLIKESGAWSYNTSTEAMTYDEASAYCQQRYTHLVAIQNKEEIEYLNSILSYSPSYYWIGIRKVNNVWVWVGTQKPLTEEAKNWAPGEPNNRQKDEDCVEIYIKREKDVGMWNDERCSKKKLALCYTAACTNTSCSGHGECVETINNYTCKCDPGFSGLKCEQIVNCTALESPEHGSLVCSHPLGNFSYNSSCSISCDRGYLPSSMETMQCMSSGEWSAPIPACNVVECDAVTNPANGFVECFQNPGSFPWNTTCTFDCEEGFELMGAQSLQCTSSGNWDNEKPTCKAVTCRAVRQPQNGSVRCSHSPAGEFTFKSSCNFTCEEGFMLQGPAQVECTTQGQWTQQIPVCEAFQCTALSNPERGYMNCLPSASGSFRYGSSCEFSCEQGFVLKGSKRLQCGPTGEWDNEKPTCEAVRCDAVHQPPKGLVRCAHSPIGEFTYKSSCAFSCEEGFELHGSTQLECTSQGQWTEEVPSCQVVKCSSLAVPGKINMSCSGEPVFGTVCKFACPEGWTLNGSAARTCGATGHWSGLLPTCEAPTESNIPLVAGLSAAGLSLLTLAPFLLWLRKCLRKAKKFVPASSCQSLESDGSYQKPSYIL

With NC(=O)N(O)[C@@H]1COc2cc(OCc3ccccc3)ccc21 the outcome [1] was “inactive”, the outcome [2] was “inactive” and the outcome [3] was “inactive”. For the same molecule, the outcome [4] was “inactive”, the outcome [5] was “inactive” and the outcome [6] was “inactive”. The outcome [7] was “inactive”, the outcome [8] was “inactive” and the outcome [9] was “inactive”. For the same molecule, the outcome [10] was “inactive”, the outcome [11] was “inactive” and the outcome [12] was “inactive”. The outcome [13] was “inactive”.
For O=C(Cl)C(F)(F)C(F)(F)C(F)(F)C(=O)Cl, the outcome [1] was “inactive”, the outcome [2] was “inactive” and the outcome [3] was “inactive”. The outcome [4] was “inactive”, the outcome [5] was “inactive” and the outcome [14] was “inactive”. The outcome [15] was “inactive”, the outcome [16] was “inactive” and the outcome [17] was “inactive”. The outcome [18] was “inactive”, the outcome [6] was “inactive” and the outcome [7] was “inactive”. The outcome [9] was “inactive”, the outcome [12] was “inactive” and the outcome [13] was “inactive”.
With NNC(=O)c1ccncc1 the outcome [1] was “inactive”, the outcome [2] was “inactive” and the outcome [3] was “inactive”. For the same molecule, the outcome [4] was “inactive”, the outcome [5] was “inactive” and the outcome [15] was “inactive”. For the same molecule, the outcome [16] was “inactive”, the outcome [17] was “inactive” and the outcome [19] was “inactive”. The outcome [6] was “inactive”, the outcome [7] was “inactive” and the outcome [8] was “inactive”. For the same molecule, the outcome [9] was “inactive”, the outcome [12] was “inactive” and the outcome [13] was “inactive”.
In the case of OCC(CO)(CO)CO, the outcome [1] is reported as “inactive”, the outcome [20] is reported as “inactive” and the outcome [3] is reported as “inactive”. For the same molecule, the outcome [4] was “inactive”, the outcome [5] was “inactive” and the outcome [16] was “inactive”. For the same molecule, the outcome [17] was “inactive”, the outcome [18] was “inactive” and the outcome [19] was “inactive”. The outcome [6] was “inactive”, the outcome [7] was “inactive” and the outcome [9] was “inactive”. For the same molecule, the outcome [10] was “inactive”, the outcome [11] was “inactive” and the outcome [12] was “inactive”. For the same molecule, the outcome [13] was “inactive”.
With CC(C)CCCCCCOC(=O)C1CCCCC1C(=O)OCCCCCCC(C)C (configuration not stated) the outcome [1] was “inactive”, the outcome [2] was “inactive” and the outcome [3] was “inactive”. For the same molecule, the outcome [4] was “inactive”, the AC50 [5] was 1.37 µM (active) and the outcome [15] was “inactive”. The outcome [19] was “inactive”, the outcome [6] was “inactive” and the outcome [7] was “inactive”. The outcome [9] was “inactive”, the outcome [10] was “inactive” and the outcome [11] was “inactive”. The outcome [12] was “inactive” and the outcome [13] was “inactive”.
With OCc1ccccc1 the outcome [1] was “inactive”, the outcome [2] was “inactive” and the outcome [3] was “inactive”. For the same molecule, the outcome [4] was “inactive”, the outcome [16] was “inactive” and the AC50 [17] was 5.67 µM (active). For the same molecule, the outcome [17] was “inactive”, the AC50 [18] was 1.09 µM (active) and the outcome [19] was “inactive”. The outcome [6] was “inactive”, the outcome [7] was “inactive” and the outcome [8] was “inactive”. The outcome [9] was “inactive”, the outcome [11] was “inactive” and the outcome [12] was “inactive”.
